# According to the supplement of paper PMC3342239:
# Counter-ions that a name gives are not always drawn.
# Tested on: Saccharomyces cerevisiae
# Assay: fraction of cells in G1 phase (DNA content, flow cytometry); higher = more cells with unreplicated DNA (G1 delay)
# Conditions: temperature: 30 C, YPD
# In short: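 S. cerevisiae grown in YPD at 30°C was exposed to library drugs. In one setup, overnight sensitized JTY2953 cultures were diluted 1∶200, given a final 20 µg/ml and fixed after 6–7 h, while other runs dosed dividing JTY2953 with fixation 6 h later or BY4741 with fixation 4.33 h later. Cells were ethanol-fixed, stained with SYTOX Green and analysed by flow cytometry at 10,000 events. The G1 fraction is the area of the Dean-Jett-Fox G1 peak divided by the summed G1 and G2/M areas.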
# [1] = JTY2953 pdr5 snq2 (sensitized), drug added to: cultures diluted from stationary phase, 6-7 h
# [2] = JTY2953 pdr5 snq2 (sensitized), drug added to: actively dividing cells, 6 h
# [3] = BY4741 PDR5+ SNQ2+, drug added to: actively dividing cells, 4.33 h
smiles,measurement,setting,value
NC(CO)C(=O)NNCc1ccc(O)c(O)c1O (configuration not stated) [Benserazide HCl] (77.7459 µM),fraction of cells in G1 phase,[1],0.514
OCCN(CCO)c1nc(N2CCCCC2)c2nc(N(CCO)CCO)nc(N3CCCCC3)c2n1 [Dipyridamole] (39.6324 µM),fraction of cells in G1 phase,[1],0.535
CO[C@@H]1[C@@H](OC(N)=O)[C@@H](O)[C@H](Oc2ccc3c(O)c(NC(=O)c4ccc(O)c(CC=C(C)C)c4)c(=O)oc3c2C)OC1(C)C [Novobiocin Na] (32.6456 µM),fraction of cells in G1 phase,[1],0.513
O=C(c1ccc(F)cc1)C1CCN(CCn2c(=O)[nH]c3ccccc3c2=O)CC1 [Ketanserin tartrate] (50.5769 µM),fraction of cells in G1 phase,[1],0.475
Cc1ccc(NC(=O)c2ccc(CN3CCN(C)CC3)cc2)cc1Nc1nccc(-c2cccnc2)n1 [Imatinib] (40.5173 µM),fraction of cells in G1 phase,[1],0.52
CO[C@@H]1[C@H](OC(=O)/C=C/C=C/C=C/C=C/C(=O)O)CC[C@]2(CO2)[C@H]1[C@@]1(C)O[C@@H]1CC=C(C)C [Fumagillin] (43.6151 µM),fraction of cells in G1 phase,[1],0.518
CCOC(=O)c1cnc2c(cnn2CC)c1NN=C(C)C [Etazolate] (69.1229 µM),fraction of cells in G1 phase,[1],0.5
O=C(O)C(=O)O.[NH-][C@@H]1CCCC[C@H]1[NH-].[Pt+2] [Oxaliplatin] (50.3396 µM),fraction of cells in G1 phase,[1],0.493
"Nc1ccn([C@H]2CC[C@@H](CO)O2)c(=O)n1 [2',3' - dideoxycytidine] (94.687 µM)",fraction of cells in G1 phase,[1],0.474
CC(C(=O)O)c1ccc2c(c1)Cc1cccnc1O2 (configuration not stated) [Pranoprofen] (78.3466 µM),fraction of cells in G1 phase,[1],0.479
Oc1ncnc2[nH]ncc12 [Allopurinol] (146.936 µM),fraction of cells in G1 phase,[1],0.483
NC(=O)N1c2ccccc2C=Cc2ccccc21 [Carbamazepine] (84.6469 µM),fraction of cells in G1 phase,[1],0.483
CC(C[N+](C)(C)C)OC(N)=O (stereo not drawn) [Carbamyl-beta-methylcholine Cl] (124.05 µM),fraction of cells in G1 phase,[1],0.5
Clc1ccccc1CN1CCc2sccc2C1 [Ticlopidine HCl] (75.8175 µM),fraction of cells in G1 phase,[1],0.505
CC(=O)O[C@]1(C(C)=O)CC[C@H]2[C@@H]3C=C(Cl)C4=CC(=O)CC[C@]4(C)[C@H]3CC[C@@]21C [Chlormadinone acetate] (44.5442 µM),fraction of cells in G1 phase,[1],0.577
COc1cc(C(=O)NS(=O)(=O)c2ccccc2C)ccc1Cc1cn(C)c2ccc(NC(=O)OC3CCCC3)cc12 [Zafirlukast] (34.741 µM),fraction of cells in G1 phase,[1],0.509
Cn1c(NCCN(CCO)CCCc2ccc([N+](=O)[O-])cc2)cc(=O)n(C)c1=O [Nifekalant HCl] (49.327 µM),fraction of cells in G1 phase,[1],0.479
COc1ccccc1OCCNCC(O)COc1cccc2[nH]c3ccccc3c12 (configuration not stated) [Carvedilol] (49.2022 µM),fraction of cells in G1 phase,[1],0.525
O=C(O)c1cc(=O)c2c(OCC(O)COc3cccc4oc(C(=O)O)cc(=O)c34)cccc2o1 [Disodium cromoglycate] (39.0365 µM),fraction of cells in G1 phase,[1],0.529
C[C@](N)(Cc1ccc(O)c(O)c1)C(=O)O [Methyldopa] (94.6883 µM),fraction of cells in G1 phase,[1],0.412
CCN(CC)CCCC(C)Nc1ccnc2cc(Cl)ccc12 (configuration not stated) [Chloroquine phosphate] (62.5232 µM),fraction of cells in G1 phase,[1],0.469
CN1[C@@H]2CC[C@H]1C[C@@H](OC(=O)c1c[nH]c3ccccc13)C2 [Tropisetron HCl] (70.3331 µM),fraction of cells in G1 phase,[1],0.469
CO/N=C(\C(=O)N[C@@H]1C(=O)N2C(C(=O)O)=C(COC(C)=O)CS[C@H]12)c1csc(N)n1 [Cefotaxime acid] (43.9106 µM),fraction of cells in G1 phase,[1],0.485
O=P(O)(O)C(O)(Cc1cccnc1)P(=O)(O)O [Risedronic acid] (70.6425 µM),fraction of cells in G1 phase,[1],0.463
CN1[C@@H](CC(=O)c2ccccc2)CCC[C@H]1C[C@H](O)c1ccccc1 [Lobeline] (59.2652 µM),fraction of cells in G1 phase,[1],0.525
CC(=O)O[C@H]1C[C@@H]2CC[C@@H]3[C@H](CC[C@@]4(C)[C@H]3C[C@H]([N+]3(C)CCCCC3)[C@@H]4OC(C)=O)[C@@]2(C)C[C@@H]1N1CCCCC1 [Vecuronium Br] (35.8523 µM),fraction of cells in G1 phase,[1],0.478
CCCCNC(=O)NS(=O)(=O)c1ccc(C)cc1 [Tolbutamide] (73.9774 µM),fraction of cells in G1 phase,[1],0.505
Clc1ccc(CO/N=C(\Cn2ccnc2)c2ccc(Cl)cc2Cl)c(Cl)c1 [Oxiconazole nitrate] (46.6053 µM),fraction of cells in G1 phase,[2],0.397
same,fraction of cells in G1 phase,[1],0.853
CC(=O)[C@]1(O)Cc2c(O)c3c(c(O)c2[C@@H](O[C@H]2C[C@H](N)[C@H](O)[C@H](C)O2)C1)C(=O)c1ccccc1C3=O [Idarubicin] (40.2005 µM),fraction of cells in G1 phase,[3],0.14
same,fraction of cells in G1 phase,[1],0.291
Cc1ccc(S(=O)(=O)NC(=O)NN2CCCCCC2)cc1 [Tolazamide] (64.2249 µM),fraction of cells in G1 phase,[1],0.516
Cc1ccc(/C(=C\CN2CCCC2)c2ccccn2)cc1 [Trans-triprolidine HCl] (71.8389 µM),fraction of cells in G1 phase,[1],0.521
CN1CCCN=C1/C=C/c1cccs1 [Pyrantel pamoate] (33.6309 µM),fraction of cells in G1 phase,[1],0.464
O=C1C(=O)c2ccccc2C(O)=C1C1CCC(c2ccc(Cl)cc2)CC1 (configuration not stated) [Atovaquone] (54.5185 µM),fraction of cells in G1 phase,[1],0.493
O=NN(CCCl)C(=O)NC1CCCCC1 [Lomustine] (85.5799 µM),fraction of cells in G1 phase,[1],0.451
CC(Oc1c(Cl)cccc1Cl)C1=NCCN1 (configuration not stated) [Lofexidine] (77.1792 µM),fraction of cells in G1 phase,[1],0.483
C=CC[N+]1([C@H]2C[C@H]3[C@@H]4CC[C@H]5C[C@H](O)[C@@H](N6CCOCC6)C[C@]5(C)[C@H]4CC[C@]3(C)[C@H]2OC(C)=O)CCCC1 [Rocuronium bromide] (37.7508 µM),fraction of cells in G1 phase,[1],0.479
CCN1CCC[C@H]1CNC(=O)c1c(OC)ccc(Br)c1OC [Remoxipride] (53.8681 µM),fraction of cells in G1 phase,[1],0.525
NC1CCN(c2c(F)cc3c(=O)c(C(=O)O)cn(C4CC4)c3c2Cl)C1 (configuration not stated) [Clinafloxacin HCl] (54.6755 µM),fraction of cells in G1 phase,[3],0.359
same,fraction of cells in G1 phase,[1],0.254
Nc1nc(N)nc(-c2cc(Cl)ccc2Cl)n1 [Irsogladine maleate] (78.0958 µM),fraction of cells in G1 phase,[1],0.471
COc1cc2nc(N(C)CCCNC(=O)C3CCCO3)nc(N)c2cc1OC (configuration not stated) [Alfuzosin] (51.3611 µM),fraction of cells in G1 phase,[1],0.523
C#C[C@]1(O)CC[C@H]2[C@@H]3CCC4=Cc5oncc5C[C@]4(C)[C@H]3CC[C@@]21C [Danazol] (59.2652 µM),fraction of cells in G1 phase,[2],0.457
same,fraction of cells in G1 phase,[1],0.88
CC(=O)O[C@H]1C(=O)[C@@]2(C)[C@H]([C@H](OC(=O)c3ccccc3)[C@]3(O)C[C@H](OC(=O)[C@H](O)[C@@H](NC(=O)c4ccccc4)c4ccccc4)C(C)=C1C3(C)C)[C@]1(OC(C)=O)CO[C@@H]1C[C@@H]2O [Taxol] (23.4212 µM),fraction of cells in G1 phase,[1],0.481
CN1CCC[C@@H]1CCO[C@](C)(c1ccccc1)c1ccc(Cl)cc1 [Clemastine fumarate] (58.1564 µM),fraction of cells in G1 phase,[2],0.585
same,fraction of cells in G1 phase,[1],0.66
O=C(CCNNC(=O)c1ccncc1)NCc1ccccc1 [Nialamide] (67.0359 µM),fraction of cells in G1 phase,[1],0.512
Cc1cc2c(s1)Nc1ccccc1N=C2N1CCN(C)CC1 [Olanzapine] (64.0123 µM),fraction of cells in G1 phase,[1],0.527
CC(C)CN(C[C@@H](O)[C@H](Cc1ccccc1)NC(=O)O[C@H]1CCOC1)S(=O)(=O)c1ccc(N)cc1 [Amprenavir] (39.554 µM),fraction of cells in G1 phase,[1],0.472
OCCN1CCN(CCCN2c3ccccc3Sc3ccc(C(F)(F)F)cc32)CC1 [Fluphenazine 2HCl] (45.711 µM),fraction of cells in G1 phase,[2],0.327
same,fraction of cells in G1 phase,[1],0.862
COc1c(N2CCNC(C)C2)c(F)cc2c(=O)c(C(=O)O)cn(C3CC3)c12 (configuration not stated) [Gatifloxacin] (53.276 µM),fraction of cells in G1 phase,[3],0.391
same,fraction of cells in G1 phase,[1],0.335
CC1=C(C)C(=O)C(CCCCC#CCCCC#CCO)=C(C)C1=O [Docebenone] (61.2671 µM),fraction of cells in G1 phase,[1],0.552
O=P(O)(O)C(O)(Cn1ccnc1)P(=O)(O)O [Zoledronic acid] (73.5045 µM),fraction of cells in G1 phase,[1],0.486
Clc1ccc(C(Cn2ccnc2)OCc2ccsc2Cl)c(Cl)c1 (configuration not stated) [Tioconazole] (51.5839 µM),fraction of cells in G1 phase,[2],0.427
same,fraction of cells in G1 phase,[1],0.863
CCOC(=O)[C@H](CCc1ccccc1)N[C@@H](C)C(=O)N1[C@H](C(=O)O)C[C@@H]2CCC[C@@H]21 [Ramipril] (48.0167 µM),fraction of cells in G1 phase,[1],0.482
C=C1/C(=C\C=C2/CCC[C@]3(C)[C@@H]([C@H](C)/C=C/[C@@H](O)C4CC4)CC[C@@H]23)C[C@@H](O)C[C@@H]1O [Calcipotriene] (48.471 µM),fraction of cells in G1 phase,[2],0.375
same,fraction of cells in G1 phase,[1],0.634
Cc1nc2c([nH]1)c(=O)n(C)c(=O)n2Cc1ccco1 [Furafylline] (76.8479 µM),fraction of cells in G1 phase,[1],0.463
O=C(O[C@@H]1C[C@@H]2C[C@H]3C[C@H](C1)N2CC3=O)c1c[nH]c2ccccc12 [Dolasetron] (61.6555 µM),fraction of cells in G1 phase,[1],0.494
CN(C)CCCN1c2ccccc2Sc2ccc(Cl)cc21 [Chlorpromazine HCl] (62.7212 µM),fraction of cells in G1 phase,[3],0.373
same,fraction of cells in G1 phase,[1],0.278
COc1c(C)c2c(c(O)c1C/C=C(\C)CCC(=O)O)C(=O)OC2 [Mycophenolic acid] (62.4326 µM),fraction of cells in G1 phase,[1],0.54
Nc1ccc(C(=O)O)c(O)c1 [4-aminosalicylic acid] (130.601 µM),fraction of cells in G1 phase,[1],0.481
CC[C@@]1(O)C[C@H](O[C@H]2C[C@H](N(C)C)[C@H](O[C@H]3C[C@H](O)[C@H](O[C@H]4CCC(=O)[C@H](C)O4)[C@H](C)O3)[C@H](C)O2)c2c(cc3c(c2O)C(=O)c2c(O)cccc2C3=O)[C@H]1C(=O)OC [Aclarubicin] (24.6339 µM),fraction of cells in G1 phase,[3],0.431
same,fraction of cells in G1 phase,[1],0.364
NCCCC(O)(P(=O)(O)O)P(=O)(O)O [Alendronate] (80.6158 µM),fraction of cells in G1 phase,[1],0.456
O=C(O)c1cn(-c2ccc(F)cc2)c2cc(N3CCNCC3)c(F)cc2c1=O [Sarafloxacin HCl] (51.8977 µM),fraction of cells in G1 phase,[1],0.444
